# Measurements from paper PMC5540273 (PLoS ONE, 2017).
# pKd: −log10 of the molar value.
# Legend:
# [1] = test system: EIF2AK1
# [2] = test system: ERBB2
# [3] = test system: EPHB6
# [4] = test system: ERBB4
# [5] = test system: ERBB3
# [6] = test system: T1, ERK8
# T1 construct: gene MAPK15
# [7] = test system: FGFR3
# [8] = test system: FLT1
# [9] = test system: FLT4
# [10] = test system: FRK
# [11] = test system: FYN
# 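Note: kd values determined as follow-up on hits from a single-replicate KINOMEscan panel screen.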
smiles,measurement,setting,value
Cn1cncc1-c1ccc2ncnc(Nc3ccc(OCc4ccccc4)cc3)c2c1 [GW320571],pKd,[1],< 5.00
same,pKd,[2],7.39
Nc1ncnc2[nH]c(-c3ccccc3)nc12 [AH5015],pKd,[1],< 5.00
COc1cc(Nc2nccc(N3CCC(NC(=O)Nc4cc(C)ccc4C)C3)n2)cc(OC)c1OC (centres unmarked) [GSK1379762],pKd,[3],5.96
COc1ccc(CNC(=O)NC2CCN(c3ccnc(Nc4cc(OC)c(OC)c(OC)c4)n3)C2)cc1 (centres unmarked) [GSK1379748],pKd,[3],6.74
Cl.O=C(Nc1cccc(-c2nn3ncccc3c2-c2ccnc(Nc3cccnc3)n2)c1)c1c(F)cccc1F [GSK312879],pKd,[2],7.54
same,pKd,[4],7.19
Cl.NC(=O)c1cccc(Nc2nccc(Nc3ccc(Oc4cccc(Cl)c4)c(Cl)c3)n2)c1 [GW659008],pKd,[5],6.59
O=C(Nc1n[nH]c2nc(-c3nccs3)c(Br)cc12)C1CC1 [SB-742251],pKd,[6],6.06
NC(=O)c1nnc2ccccc2c1N,pKd,[7],< 5.00
Cn1ccc2ncnc(Oc3ccc(NC(=O)Nc4ccccc4)cc3)c21,pKd,[8],6.46
O=C(Nc1ccccc1)Nc1cccc(Oc2ccc3nccn3n2)c1,pKd,[8],7.04
COc1cccc(-c2cc(-c3c[nH]nc3-c3ccccn3)ccn2)c1 [GW680338],pKd,[9],< 5.00
O=C(O)COc1ncnc2cc(-c3ccc4[nH]ncc4c3)sc12,pKd,[10],< 5.00
same,pKd,[11],< 5.00
CC(=O)Nc1nc2cnc(Nc3cc(NC(=O)c4cccc(CCC#N)c4)ccc3C)nc2s1,pKd,[10],< 5.00
CC(C)(C)c1ccc(C(=O)Nc2cn3cc(Cl)ccc3n2)cc1,pKd,[11],< 5.00
